Reference: PubChem BioAssay
Records with an inconclusive call do not appear. The source made the active and inactive calls.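 The calls were made as follows, unless noted: active = growth inhibition above 25% in both replicates, a cutoff set 3 SD above the mean; inconclusive = above 25% in only one replicate; inactive = the rest.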

Columns and labels:
[1] = Her2 expression decrease, cell viability multiplex – SKBR3 breast tumor cells, AlphaScreen, ATP viability, primary screen (AID 461;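 active = Her2 level under about 52% in both replicate screens, with viability over 70% of control, limit read from the data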;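 as to Her2 level: lower value means less Her2 protein in the cells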;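 as to viability: percent of carrier control wells set as 100% viability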); conditions: SKBR3 Her2 protein level, 18-24 h, measured here: SKBR3 viability, ATP luminescence, at 10 µM
[2] = molecular target: Receptor tyrosine-protein kinase erbB-2 (Homo sapiens) (UniProt P04626); assay: as above; conditions: 18-24 h, at 10 µM, stronger effect = lower value
Chain of Receptor tyrosine-protein kinase erbB-2 (Homo sapiens) (P04626 whole entry, looked up): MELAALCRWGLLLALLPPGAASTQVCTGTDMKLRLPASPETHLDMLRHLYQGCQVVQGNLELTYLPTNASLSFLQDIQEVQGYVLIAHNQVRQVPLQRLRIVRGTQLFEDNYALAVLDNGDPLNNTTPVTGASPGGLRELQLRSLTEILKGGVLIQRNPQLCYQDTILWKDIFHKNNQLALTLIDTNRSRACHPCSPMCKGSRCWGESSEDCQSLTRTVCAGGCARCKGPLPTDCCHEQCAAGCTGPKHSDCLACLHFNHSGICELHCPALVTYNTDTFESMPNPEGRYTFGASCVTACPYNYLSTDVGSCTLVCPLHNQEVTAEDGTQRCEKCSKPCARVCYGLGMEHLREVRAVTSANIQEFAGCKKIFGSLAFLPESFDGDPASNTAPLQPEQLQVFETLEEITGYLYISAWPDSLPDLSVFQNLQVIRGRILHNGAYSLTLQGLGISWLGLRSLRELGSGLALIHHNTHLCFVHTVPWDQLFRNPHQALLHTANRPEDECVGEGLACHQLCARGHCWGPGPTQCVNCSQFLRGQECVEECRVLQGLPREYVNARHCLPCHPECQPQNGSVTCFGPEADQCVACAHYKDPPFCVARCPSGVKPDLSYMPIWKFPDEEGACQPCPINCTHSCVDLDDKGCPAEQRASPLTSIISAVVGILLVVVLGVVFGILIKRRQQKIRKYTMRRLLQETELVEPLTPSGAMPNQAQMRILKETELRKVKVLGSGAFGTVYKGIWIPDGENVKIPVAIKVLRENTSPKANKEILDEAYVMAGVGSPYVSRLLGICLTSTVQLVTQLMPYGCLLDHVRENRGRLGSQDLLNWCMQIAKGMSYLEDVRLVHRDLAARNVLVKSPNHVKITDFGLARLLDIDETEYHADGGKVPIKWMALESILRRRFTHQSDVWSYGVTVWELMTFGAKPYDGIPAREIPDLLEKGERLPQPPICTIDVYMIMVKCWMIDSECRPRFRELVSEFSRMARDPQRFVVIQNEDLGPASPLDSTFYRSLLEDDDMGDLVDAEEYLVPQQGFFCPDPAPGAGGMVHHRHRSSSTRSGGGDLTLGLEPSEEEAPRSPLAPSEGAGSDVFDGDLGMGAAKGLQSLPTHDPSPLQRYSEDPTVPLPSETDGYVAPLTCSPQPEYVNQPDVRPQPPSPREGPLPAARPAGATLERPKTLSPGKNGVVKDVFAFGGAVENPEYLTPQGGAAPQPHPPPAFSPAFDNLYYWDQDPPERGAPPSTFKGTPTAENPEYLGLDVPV

[3] = reduced viability of SK-BR-3 breast cancer cells – cell-based, 24 h, human, pilot screen (AID 572;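 active = viability at or below 10% of carrier control in both of two separate runs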;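 also: compound exposure lasted between 18 and 24 h rather than exactly 24 h; 100% = carrier-treated control wells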); conditions: SK-BR-3 viability, CellTiter-Glo luminescence, at 10 µM, stronger effect = lower value
[4] = HUVEC growth inhibition – cell-based, human, primary screen (AID 575;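 active = viability at or below 30% in both replicate assays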;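 also: 100% = median of untreated cell wells with 0.1% DMSO on each plate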); conditions: HUVEC proliferation, CellTiter-Glo luminescence, 72 h; at 10 µM; stronger effect = lower value
[5] = H69AR cell proliferation blockers – human, duplicate replicates, primary screen (AID 580;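 active = viability at or under a set limit in both replicates, limit being median viability minus 3 SD, cut at about 48% in these data, passing the limit was not always enough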;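 also: 100% = mean luminescence of untreated wells and 0% = no signal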); conditions: H69AR lung tumor cells viability, ATP luminescence, 72 h; at 10 µM; stronger effect = lower value
[6] = MRP1 drug-resistance reversers in H69AR cells – cell-based, doxorubicin co-treatment, pilot screen (AID 601;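 active = viability loss from added drug above about 55%, and viability with drug at most 40%, in both replicates, limit read from the data, passing the limit was not always enough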); conditions: CellTiter-Glo, 72 h, at 10 µM; for differential viability (reversal): stronger effect = higher value
[7] = yeast transport mutant growth inhibition pilot in 384-well plates, post-Golgi transport modulator project (AID 636; in the data active = inhibition above about 31%); conditions: absorbance 615 nm, about 18 h, stronger effect = higher value
[8] = growth suppression of yeast trafficking mutant, preliminary HTS, modulators of trafficking downstream of Golgi apparatus project, 1536-format plate, OD 615 nm (AID 637; in the data active = inhibition above about 30%); conditions: yeast transport mutant growth, absorbance 615 nm, 18 h; stronger effect = higher value
[9] = S. cerevisiae growth inhibition in permissive medium (OD615), pilot counter-assay for S. cerevisiae lifespan shortening project, permissive growth control (AID 705); conditions: OD615, 24 h, at 10 µM, stronger effect = higher value
[10] = S. cerevisiae growth inhibition in restrictive medium, OD615, pilot screen, restrictive growth control, yeast lifespan reduction project (AID 706;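 active = growth inhibition above a set limit, 3 SD over mean compound inhibition, in both replicates, cut at about 43% in these data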;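 also: modified DeaD lifespan yeast strain shifted to restrictive glucose medium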); conditions: OD615, 48 h, at 10 µM, stronger effect = higher value
[11] = doxorubicin toxicity protection in MRP-1 cells – H69AR cells, CellTiter-Glo, duplicate, MRP-1 activator project, pilot screen (AID 807;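 active = viability increase at or above a cutoff of the median across tested compounds plus 3 SD, cut at about 8.5% in these data, passing the limit was not always enough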;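 also: compound pretreatment 18-22 h then 72 h combined with doxorubicin; 0% = doxorubicin alone and 100% = vehicle without doxorubicin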); conditions: H69AR viability with doxorubicin, CellTiter-Glo luminescence; at 10 µM; stronger effect = higher value
[12] = viability of HCT116 without oncogenic beta-catenin – human colon tumor cells, pilot screen (AID 823;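 active = cell viability at or below a set limit in both duplicate runs, the limit being the all-compound median minus 4 SD, cut at about 23% in these data, passing the limit was not always enough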;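 also: 0% = wells killed by 20 µM Hyamine and 100% = untreated DMSO cell wells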); conditions: HCT116 beta-catenin knockout viability, CellTiter-Glo, 60 h; at 10 µM; stronger effect = lower value
[13] = viability of PTEN-null HCT116 cells – cell-based, HCT116 clonal line, CellTiter-Glo, pilot screen (AID 824;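 active = viability at or below 27.92% in each of two runs, the all-compound median minus 4 SD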;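 also: 0% = 20 µM Hyamine control and 100% = vehicle cell control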); conditions: HCT116 PTEN-deleted viability, 60 h, at 10 µM, stronger effect = lower value
[14] = RAM pathway blockade in budding yeast – dse1pr::URA3 reporter, 5-FOA selection, pilot screen (AID 869;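 active = inhibition over a set limit, the all-compound mean plus 3 SD, in both replicate runs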;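 also: 0% = DMSO wells with no growth and 100% = 10 µM 1-NA-PP1 with full growth; RAM network block rescues cells from 5-FOA so hits raise OD615 growth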); conditions: S. cerevisiae dse1pr::URA3 5-FOA growth, OD615, 2 d; at 10 µM; stronger effect = higher value; strain carries analog-sensitive mutant Cbk1 kinase
[15] = RAM signaling pathway blockade in yeast – S. cerevisiae, Pdr1DBD-CYC8 efflux-inhibited sensitized strain, primary screen (AID 1298;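 active = RAM network inhibition above 8.4% in each of two replicates, 3 SD over the compound average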;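 also: 0% = DMSO untreated cells without growth and 100% = 10 µM 1-NA-PP1 full growth; higher means more yeast growth rescued from 5-FOA killing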); conditions: S. cerevisiae cbk1-as DSE1-URA3 strain, 5-FOA growth OD615, 2 d; at 50 µM; stronger effect = higher value
[16] = H69AR cells + 2 uM doxorubicin, measured here: viability with 2 uM doxorubicin, stronger effect = lower value
[17] = H69AR cells, compound alone cytotoxicity

CC(Sc1nc(-c2ccccc2)cc(C(F)(F)F)n1)C(=O)N1CCCC1 (stereo not drawn)
inactive: Her2 level [2] 94.5% | viability [3] 84.5% | viability [4] 89.7% | viability [5] 88.8% | differential viability (reversal) ([6]; H69AR cells + 2 uM doxorubicin) -8.49% | inhibition [7] -4.13% | inhibition [8] -3.61% | growth inhibition [9] -2% | growth inhibition [10] -21.7% | viability increase [11] -2.25% | viability [12] 89.2% | viability [13] 84% | inhibition [14] 0.895% | RAM network inhibition [15] 1%
88.8%: viability [6, 17]
97.3%: viability [6, 16]
84.5%: viability [1]

Cc1[nH]nc2c1C(=O)CC(C)(C)C2
95.5%: viability [1]
83.7%: viability [6, 16]
89%: viability [6, 17]
inactive: Her2 level [2] 100% | viability [3] 95.5% | viability [4] 100% | viability [5] 89% | differential viability (reversal) ([6]; H69AR cells + 2 uM doxorubicin) 5.23% | inhibition [7] -1.67% | inhibition [8] -10.3% | growth inhibition [9] 2.65% | growth inhibition [10] -3.72% | viability increase [11] -4.31% | viability [12] 95.8% | viability [13] 94% | inhibition [14] 1.44% | RAM network inhibition [15] 1.23%

CC1CCN(c2oc(-c3ccccc3F)nc2C#N)CC1
inactive: Her2 level [2] 95% | viability [3] 82% | viability [4] 78.7% | viability [5] 92% | differential viability (reversal) ([6]; H69AR cells + 2 uM doxorubicin) 7.56% | inhibition [7] -2.27% | inhibition [8] 2.79% | growth inhibition [9] -14.9% | growth inhibition [10] -13.1% | viability increase [11] 0.34% | viability [12] 89.4% | viability [13] 88.9% | inhibition [14] 0.425% | RAM network inhibition [15] 2.79%
84.5%: viability [6, 16]
92%: viability [6, 17]
82%: viability [1]

COc1cccc(-c2nc(CS(=O)(=O)CC(=O)N3CCN(c4ccccn4)CC3)c(C)o2)c1
90%: viability [1]
inactive: Her2 level [2] 112% | viability [3] 90% | viability [4] 81% | viability [5] 90.9% | differential viability (reversal) ([6]; H69AR cells + 2 uM doxorubicin) 12.7% | inhibition [7] -4% | inhibition [8] 3.61% | growth inhibition [9] 0.71% | growth inhibition [10] -2.45% | viability increase [11] -0.47% | viability [12] 73.3% | viability [13] 71.6% | inhibition [14] 0.835% | RAM network inhibition [15] 5.35%
78.3%: viability [6, 16]
90.9%: viability [6, 17]

COc1ccc(NS(=O)(=O)c2ccc(NC(C)=O)cc2)cc1OC
inactive: Her2 level [2] 99% | viability [3] 98.5% | viability [4] 83.5% | viability [5] 94.5% | differential viability (reversal) ([6]; H69AR cells + 2 uM doxorubicin) 4.97% | inhibition [7] 2.69% | growth inhibition [9] 0.65% | growth inhibition [10] -9.44% | viability increase [11] 0.44% | viability [12] 85.4% | viability [13] 85.2% | inhibition [14] 1.85% | RAM network inhibition [15] -1.59%
98.5%: viability [1]
active: inhibition [8] 35.7%
89.5%: viability [6, 16]
94.5%: viability [6, 17]

COc1ccc(S(=O)(=O)NCc2ccc3c(c2)OCO3)cc1C(=O)O
93.4%: viability [6, 16]
96.5%: viability [1]
inactive: Her2 level [2] 84.5% | viability [3] 96.5% | viability [4] 109% | viability [5] 90.1% | differential viability (reversal) ([6]; H69AR cells + 2 uM doxorubicin) -3.31% | inhibition [7] -4.36% | inhibition [8] -0.33% | growth inhibition [9] -4.53% | growth inhibition [10] -6.08% | viability increase [11] -0.34% | viability [12] 96.9% | viability [13] 95.4% | inhibition [14] 1.89% | RAM network inhibition [15] 5.84%
90.1%: viability [6, 17]

COC(=O)c1oc2ccc(Br)cc2c1NC(C)=O
98.2%: viability [6, 17]
94%: viability [1]
94.7%: viability [6, 16]
inactive: Her2 level [2] 81% | viability [3] 94% | viability [4] 96.1% | viability [5] 98.2% | differential viability (reversal) ([6]; H69AR cells + 2 uM doxorubicin) 3.47% | inhibition [7] -4% | inhibition [8] 1.33% | growth inhibition [9] -7.17% | growth inhibition [10] 0.76% | viability increase [11] 1.21% | viability [12] 102% | viability [13] 98.4% | inhibition [14] 0.08% | RAM network inhibition [15] 2.66%

COC1CCCCC1Nc1cccc(SC)c1 (stereo not drawn)
inactive: Her2 level [2] 112% | viability [3] 100% | viability [4] 104% | viability [5] 88.3% | differential viability (reversal) ([6]; H69AR cells + 2 uM doxorubicin) 10.6% | inhibition [7] -3.25% | inhibition [8] -3% | growth inhibition [9] -1.82% | growth inhibition [10] -18.4% | viability increase [11] -3.29% | viability [12] 80.6% | viability [13] 75.1% | inhibition [14] 1.83% | RAM network inhibition [15] 7.2%
88.3%: viability [6, 17]
77.7%: viability [6, 16]
100%: viability [1]

CC1=C(C(=O)OC(C)C)C(c2ccccn2)n2ncnc2N1 (stereo not drawn)
inactive: Her2 level [2] 113% | viability [3] 108% | viability [4] 89.5% | viability [5] 98.1% | differential viability (reversal) ([6]; H69AR cells + 2 uM doxorubicin) 6.04% | inhibition [7] -3.2% | inhibition [8] 0.83% | growth inhibition [9] -5.88% | growth inhibition [10] -3.54% | viability increase [11] -0.55% | viability [12] 106% | viability [13] 99.5% | inhibition [14] 2.84% | RAM network inhibition [15] 7.35%
92.1%: viability [6, 16]
108%: viability [1]
98.1%: viability [6, 17]
